Laboratory results taken from PubChem BioAssay AID488840 (Broad Institute, 2010).
In all, about 1,400 compounds went through this assay and about 45 (3%) were called active.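 The calls were made as follows: active = half-maximal dose of signal decrease from fit no higher than ten times the top valid tested dose; inconclusive = fit invalid, or curve flat with 30 to 70% inhibition; inactive = the rest.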 These entries were drawn from the full list. Measured potencies and affinities stand elsewhere.

Molecular target: Lysine-specific demethylase 4A (Homo sapiens) (UniProt O75164)
Sequence (O75164 whole entry, looked up): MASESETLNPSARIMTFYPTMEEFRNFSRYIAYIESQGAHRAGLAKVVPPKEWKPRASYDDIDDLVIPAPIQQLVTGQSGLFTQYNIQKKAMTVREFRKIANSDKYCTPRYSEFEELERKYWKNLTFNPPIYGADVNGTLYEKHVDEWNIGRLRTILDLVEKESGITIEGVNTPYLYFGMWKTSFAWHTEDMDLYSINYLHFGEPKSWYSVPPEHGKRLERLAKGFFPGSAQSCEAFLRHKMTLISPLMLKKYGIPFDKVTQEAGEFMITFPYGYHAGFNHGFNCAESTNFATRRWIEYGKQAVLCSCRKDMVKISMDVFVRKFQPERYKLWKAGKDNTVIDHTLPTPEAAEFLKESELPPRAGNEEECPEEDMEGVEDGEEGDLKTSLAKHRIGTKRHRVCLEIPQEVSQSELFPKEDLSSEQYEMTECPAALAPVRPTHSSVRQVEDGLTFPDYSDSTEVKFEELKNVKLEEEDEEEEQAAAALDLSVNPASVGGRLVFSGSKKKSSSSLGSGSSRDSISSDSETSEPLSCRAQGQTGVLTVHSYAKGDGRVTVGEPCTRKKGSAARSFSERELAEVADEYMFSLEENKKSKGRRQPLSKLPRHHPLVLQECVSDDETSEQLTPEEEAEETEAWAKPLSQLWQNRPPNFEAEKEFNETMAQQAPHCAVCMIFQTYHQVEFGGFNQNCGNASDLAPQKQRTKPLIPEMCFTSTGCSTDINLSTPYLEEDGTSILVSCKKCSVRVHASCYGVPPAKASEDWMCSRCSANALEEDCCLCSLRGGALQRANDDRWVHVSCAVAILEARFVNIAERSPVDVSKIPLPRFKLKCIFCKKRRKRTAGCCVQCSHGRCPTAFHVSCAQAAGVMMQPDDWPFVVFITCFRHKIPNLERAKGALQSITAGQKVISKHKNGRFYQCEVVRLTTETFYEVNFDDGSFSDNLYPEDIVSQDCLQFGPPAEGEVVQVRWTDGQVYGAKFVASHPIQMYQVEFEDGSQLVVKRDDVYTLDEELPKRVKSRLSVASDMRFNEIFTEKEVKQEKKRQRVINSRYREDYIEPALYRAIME
Assay: JMJD2A histone demethylase inhibitors, dose response, selectivity assay for GASC-1 inhibitor project, biochemical, DELFIA europium, cherry-picked samples (AID 488840);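 also: europium signal reports the dimethyl H3K9 product detected by antibody so inhibitors lower it; 0% = median of neutral control wells and -100% = median of positive control wells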
Conditions: GST-JMJD2A(1-420) H3K9me3 demethylation; series mostly up to 6 µM; activity change, negative = inhibition: at the top concentration

| SMILES | activity change, negative = inhibition |
| --- | --- |
| O=C(Nc1nnc(-c2cc(Cl)ccc2Cl)o1)c1ccco1 | -0.944% (inactive) |
| O=C(Oc1ccc(N2C(=O)CCC2=O)cc1)c1ccccc1 | -0.204% (inactive) |
| O=C(CC1C[C@H](C(=O)N2CCCCC2)[C@@]2(CCc3ccccc3)c3[nH]c4ccccc4c3CCN2C1=O)NCCC1=CCCCC1 (stereo partly specified) | 2.22% (inactive) |
| Cc1ccc(OCC(=O)Nc2ccccc2Sc2ccccc2)c([N+](=O)[O-])n1 | -1.07% (inactive) |
| O=c1oc(C2(O)CCCCC2)cc2ccccc12 | 1.88% (inactive) |
| COc1ccc(C(=O)O/N=C(\C)c2cnccn2)cc1 | -3.82% (inactive) |
| COc1ccc(NC(=O)N(C)C[C@H]2Oc3ccc(NC(=O)CCC(F)(F)F)cc3C(=O)N([C@H](C)CO)C[C@@H]2C)cc1 | -0.526% (inactive) |
| O=C(CSc1nc(-c2ccccc2)cc(=O)[nH]1)NCc1ccc2c(c1)OCO2 | -1.25% (inactive) |
| O=S(=O)(c1ccc2nc(Nc3ccccc3)ccc2c1)N1CCCCC1 | 14.2% (inactive) |
| N#Cc1cnn(CC2CCCCC2)c1N | 2.59% (inactive) |
| CC(=O)C(Sc1nc(N2CCOCC2)nc(N2CCOCC2)n1)C(=O)Nc1ccccc1 (stereo unspecified) | -2.12% (inactive) |
| CCOC(=O)C1=C(C)NC(=O)NC1c1ccc(Br)s1 (stereo unspecified) | -9.77% (inactive) |
| CCOC(=O)C1=C(c2ccccc2)NC(=O)NC1c1ccc(O)c(OCC)c1 (stereo unspecified) | 3% (inactive) |
| Cc1cc(SCC(=O)c2ccccc2)n2nc(C)nc2n1 | 4.99% (inactive) |
| N=c1nc(-c2ccccc2)ccn1O | 2.55% (inactive) |
| O=C(NCC1CCCO1)Nc1ccccc1 (stereo unspecified) | 4.13% (inactive) |
| CCOc1ccc(CN2CCN(Cc3nc(C(C)C)cs3)CC2CCO)cc1 (stereo unspecified) | 9.55% (inactive) |
| O=C(OCc1c(Cl)cccc1Cl)c1cnccn1 | -3.04% (inactive) |
| Cc1ccc(NN=Nc2nc3c([nH]2)c(=O)n(C)c(=O)n3C)cc1 | -12.8% (inactive) |
| Cn1c(=O)c2[nH]c(N3CCN(c4cccc(O)c4)CC3)nc2n(C)c1=O | 1.58% (inactive) |
| C#CCOCCOCCOCCNc1nc(N2CCN(C(=O)C([C@@H](C)O)n3cc([C@@H](N)CCCCN)nn3)CC2)nc(N2CCN(C(=O)[C@H](CC(N)=O)n3cc([C@@H](N)C(C)C)nn3)CC2)n1 (stereo partly specified) | 0.979% (inactive) |
| COc1ccc(/C=N/N(C)c2cc(=O)n(C)c(=O)[nH]2)cc1OC | 8.31% (inactive) |
| Nc1ccc(S(=O)(=O)NC2(C(F)(F)F)NC(=O)N(c3ccc(F)cc3)C2=O)cc1 (stereo unspecified) | 0.62% (inactive) |
| COc1ccc(N(Cc2cc3cccc(C)c3[nH]c2=O)S(C)(=O)=O)cc1 | -0.361% (inactive) |
| O=C(Nc1ccccc1)N(CCc1nc2ccccc2[nH]1)C1CCCC1 | -5.44% (inactive) |
| COc1ccc(NC(=O)NCCCCc2ccccc2)c(OC)c1 | 6.33% (inactive) |

| SMILES | activity change, negative = inhibition |
| --- | --- |
| O=C(Cn1cnc2c(OCc3ccccc3)ncnc21)NCCCc1ccccc1 | -1.3% (inactive) |
| Cc1cc(NC(=O)CCC(=O)N(c2ccccc2)C2(C(=O)NC3CCCCC3)CCCC2)no1 | -3.43% (inactive) |
| Cc1cnc(NC(=O)c2ccc(-c3nc4ccccc4s3)o2)s1 | 1.03% (inactive) |
| Cn1c(/N=C/c2cc(Cl)ccc2O)nc2ccccc21 | 4.98% (inactive) |
| O=C(COC(=O)C1(c2ccc(Cl)cc2)CCCC1)NC1CCS(=O)(=O)C1 (stereo unspecified) | 4.75% (inactive) |
| O=C(CSc1nnc(CNC(=O)c2c(F)cccc2Cl)o1)Nc1ccc2c(c1)OCCO2 | 0.72% (inactive) |
| COc1ccc(-c2nn3c(-c4ccco4)nnc3s2)cc1OC | 13.3% (inactive) |
| O=C(Nc1ccc(-c2nc3ncccc3o2)cc1)c1ccc(Br)o1 | -1.12% (inactive) |
| CC(C)(C)n1nc2c(c1NC(=O)c1ccc(Br)o1)CS(=O)C2 (stereo unspecified) | -1.29% (inactive) |
| CCn1c(CCn2ccnc2C)n[nH]c1=S | 0.682% (inactive) |
| COC(=O)c1cc(S(=O)(=O)N2CCN(c3ccc(F)cc3)CC2)c[nH]1 | -2.52% (inactive) |
| COc1ccc(/C=N/n2c(=O)[nH]c3c([nH]c4ccc(Br)cc43)c2=O)cc1CN1CCOCC1 | 2.87% (inactive) |
| COc1ccc(S(=O)(=O)N(C)C[C@H]2Oc3ccc(NC(=O)Cn4cnnn4)cc3C(=O)N([C@H](C)CO)C[C@@H]2C)cc1 | -2.83% (inactive) |
| C=CCNCCOc1cccc(Br)c1 | -3.77% (inactive) |
| O=C(NCc1ccccn1)c1cn(Cc2ccccc2)nn1 | -6.48% (inactive) |
| CC(=O)Nc1ccc(NC(=O)Cn2cnc3c(cnn3C(C)(C)C)c2=O)cc1 | -13.6% (inactive) |
| Cc1ccc(S(=O)(=O)N2[C@@H](c3ccc(C#N)cc3)C(C(=O)O)=C[C@H]2C(C)(C)C)cc1 | -3.84% (inactive) |
| CC[C@@]1(C(=O)OC)N[C@H](CN(C)C(=O)Nc2ccc(Cl)cc2)[C@@H]2C(=O)N(Cc3ccccc3)C(=O)[C@@H]21 | 3.72% (inactive) |
| O=C(c1cc2ccccc2oc1=O)N1CCN(CCc2ccccc2)CC1 | 1.84% (inactive) |
| Cc1cccc(OCc2nnc(SCC(=O)Nc3cccc(C(=O)N4CCOCC4)c3)o2)c1C | -0.255% (inactive) |
| N=c1n(CC(=O)c2cccc([N+](=O)[O-])c2)c2ccccc2n1Cc1ccccc1 | 1.29% (inactive) |
| Nc1cccc(C(=O)Nc2ccco2)c1 | -3.86% (inactive) |
| COc1cc2[nH]c(=O)n(CCCCCC(=O)NCCCN3CCCC3=O)c(=O)c2cc1OC | 1.66% (inactive) |
| CC(=O)c1sc(NC(=O)c2ccc(C)cc2)nc1C | -7.38% (inactive) |
| Cc1ccc(CNC(=O)Cc2ccc(-c3ccccc3)cc2)cc1 | 6.79% (inactive) |
| CCN1CCC(=NNC(=O)c2ccc(C)c([N+](=O)[O-])c2)CC1 | 0.261% (inactive) |

| SMILES | activity change, negative = inhibition |
| --- | --- |
| Cc1ccc(C2CC(c3ccccc3)=NN2C(=S)Nc2ccccc2)o1 (stereo unspecified) | 3.02% (inactive) |
| CC(C)C[C@H](NC(=O)N1CCCCCC1)C(=O)O | 0.718% (inactive) |
| O=C(NNC(=O)c1cccs1)c1ccc([N+](=O)[O-])cc1 | -5.67% (inactive) |
| CC1=NN(C(N)=S)C(=O)C1N=Nc1c(C)cc(C)cc1C (stereo unspecified) | 3.02% (inactive) |
| Cc1ccccc1CNc1nnnn1C | -0.727% (inactive) |
| C=CCn1c(O)c(N=Nc2ccccc2C)c2ccccc21 | -6.46% (inactive) |
| COC(=O)c1cc(NC(=O)CSc2nncn2C)cc(C(=O)OC)c1 | 0.678% (inactive) |
| COC(C/C=C\[C@H](O)[C@H](C)OCc1ccccc1)OC | 2.1% (inactive) |
| CC(C)(C)OC(=O)C[C@@H]1C/C=C\C[C@H](CC(=O)N[C@H](CO)Cc2ccccc2)C(=O)N[C@@H](Cc2ccccc2)COC1=O | 0.0527% (inactive) |
| C[C@H](CO)N1C[C@H](C)[C@@H](CN(C)Cc2ccc(Cl)c(Cl)c2)Oc2c(NS(=O)(=O)c3cn(C)cn3)cccc2C1=O | -0.723% (inactive) |
| CCOCCCNC(=O)c1c[nH]c2ccc(C)cc2c1=O | 0.456% (inactive) |
| Cc1ccccc1CN1C(=O)C(O)(CC(=O)c2ccncc2)c2ccccc21 (stereo unspecified) | -4.55% (inactive) |
| Cc1ccc(CNC(=O)[C@@H](NC(=O)Cc2ccccc2)C(C)C)cc1 | 2.23% (inactive) |
| O=C(Cc1ccccc1)NC1(O)C(=O)c2ccccc2C1=O | -4.47% (inactive) |
| COc1ccc(OC)c(/C=C2\SC(=S)N(Cc3cccnc3)C2=O)c1 | 0.643% (inactive) |
| COc1ccc(OCC(=O)N/N=C/C(C)=C/c2ccco2)c(Br)c1 | -1.99% (inactive) |
| COc1ccccc1N1CCN(C(=O)CSc2nc(C)cc(=O)[nH]2)CC1 | -2.92% (inactive) |
| COc1ccc(-c2nnc(SC(C)C(=O)NCc3ccc4c(c3)OCO4)n2Cc2ccco2)cc1 (stereo unspecified) | 5.3% (inactive) |
| CCN(CC)C(=O)N1CCc2ccccc2C1CN1C(=O)c2ccccc2C1=O (stereo unspecified) | -1.77% (inactive) |
| C=CCc1c(C)nc(SC(C)C)[nH]c1=O | -9.55% (inactive) |
| O=C(Cn1cnc2c(OCc3ccccc3)ncnc21)N1CCN(c2ccccn2)CC1 | -3.78% (inactive) |
| CC(=O)c1ccc(O[C@@H]2O[C@H](CO)[C@@H](O)[C@H](O)[C@H]2O)cc1 | -4.17% (inactive) |
| CC(C)(O)[C@H](O)Cc1cc2ccc(=O)oc2cc1O[C@@H]1O[C@H](CO)[C@@H](O)[C@H](O)[C@H]1O | -0.509% (inactive) |
| COC(C(=O)Nc1ccc(NC(=O)C(OC)c2ccccc2)cc1)c1ccccc1 (stereo unspecified) | 3.15% (inactive) |
